Bioassay records (PubChem)
Most compounds without a hit are left out; they make up all but 2.2% or so of the library.
aSyn yeast inh = alpha-synuclein toxicity inhibition in yeast; Yeast expressing alpha-synuclein, growth rescue, BacTiter-Glo, 24 h; Potency, µM (titrated, usually from 46.1 µM), actives largely listed as activators; 370,000 compounds, 0.14% hits; AID 652106; also: nearly all actives have a fitted effect of over 65% in size
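Galactose-induced alpha-syn yeast (OD600=0.02, raffinose-pregrown) + pinned cpd, 24 hr, 30 deg C; growth by BacTiter-Glo luminescence. Growth restoration scores as activation.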
FUS yeast rescue = rescues growth of FUS-expressing yeast | S. cerevisiae FUS-expressing, growth rescue, OD600, 24 h | Potency, µM (highest dose often 76.6 µM), hits mostly activators | 390,000 compounds, 0.24% hits; also: nearly all actives have a fitted effect of over 55% in size
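Compound concentration series was pinned onto galactose-induced FUS-expressing yeast seeded at OD 0.005. Plates sat 24hr at 30C; absorbance at 600 nm gave growth. DMSO served as background control.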
TDP43 rescue = inhibitors of TDP-43 toxicity in yeast. TDP-43 expressing yeast growth rescue, BacTiter-Glo, 24 h. 410,000 compounds, 1.8% hits. AID 652104. Potency, µM (top dose mostly 46.1 µM), hits mostly activators; also: nearly all actives have a fitted effect of over 50% in size
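Yeast expressing TDP-43 (pregrown in raffinose, seeded at OD600=0.02 in galactose medium) exposed to compounds 24 hr at 30 deg C. Growth read by BacTiter-Glo luminescence; rescue of toxicity appears as increased signal.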
Abeta rescue = restores growth of yeast expressing A-beta42 peptide; AID 1347071; 410,000 compounds, 0.063% hits; Potency, µM (highest dose often 46.1 µM), actives largely listed as activators; yeast expressing A-beta42, growth rescue, OD600, 48 h; response scale: 0% DMSO, 100% iron-clioquinol control; also: nearly all actives have a fitted effect of over 55% in size
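Yeast A-beta toxicity model in growth medium with pinned compounds, 48 h at 30 C; growth read as absorbance at 600 nm. Normalized to FeCl3/clioquinol equimolar mix (positive) and DMSO (negative).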
Mito fusion yeast = blocks mitochondrial division or promotes mitochondrial fusion | S. cerevisiae fusion-defective mutant growth rescue, CellTiterGlo 48 h | Potency, µM (doses to about 46.1 µM), actives largely listed as activators | 320,000 compounds, 0.23% hits | AID 485298; also: nearly all actives have a fitted effect of over 45% in size
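Compounds are tested for their ability to restore growth of mitochondrial fusion-defective yeast strains at non-permissive 37C in YPEG medium over 48 hours. Viability is quantified by luciferase luminescence.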
Each line names hits and unclear results; the compound was inactive in the other large screens. Calls follow the shape of the dose curve; as a rule, active = well fitted curve in the direction sought with a large enough effect; inconclusive = small, poorly fitted or top-dose-only effect, or another doubt; inactive = no such curve, though single readings can be large; an effect the other way counts as inactive or inconclusive.

Cc1ccc(S(=O)(=O)N2CCN(c3nc(-c4ccc(F)cc4)nc4cc(Cl)ccc34)CC2)cc1	none (no result: FUS yeast rescue, TDP43 rescue, Abeta rescue, Mito fusion yeast)
Fc1cccc(NC(=S)N2CCc3ccccc32)c1	TDP43 rescue 14µM, Abeta rescue inconclusive
O=C(Cc1ccccc1)c1c[nH]c(C(=O)C(Cl)(Cl)Cl)c1	TDP43 rescue 12.6µM
CCOC(=O)c1n[nH]c2ccccc12	none (no result: FUS yeast rescue)
Cc1ccnc(NC(=O)c2cc([N+](=O)[O-])cc([N+](=O)[O-])c2)c1	none
CC1(C(=O)Nc2ccc3c(c2)OCO3)CCN1C(=O)CCc1ccc(Cl)cc1Cl (configuration not stated)	TDP43 rescue inconclusive (no result: Mito fusion yeast)
CCCCc1nn2c(=O)cc(COC(=O)c3ccccc3NC(=O)c3cccc(C)c3)nc2s1	none (no result: aSyn yeast inh, Mito fusion yeast)
COC(=O)[C@@]12C[C@@H](CC(=O)NCc3cccc4ccccc34)C(=O)N(Cc3ccc4c(c3)OCO4)C1=CCC(C)(C)C2	FUS yeast rescue 6.3µM (no result: Mito fusion yeast)
COc1ccc(C(=O)NC2CCCc3c2cnn3-c2cc(F)cc(F)c2)c(OC)n1 (configuration not stated)	none
N/C(=N\OC(=O)c1ccccc1Cl)c1ccncc1	TDP43 rescue 25µM
Oc1ccc(C23CC4CC(CC(C4)C2)C3)cc1O	aSyn yeast inh 2.82µM, TDP43 rescue 6.31µM, Abeta rescue inconclusive
C=Cc1ccc(Cn2c(C(=O)O)c(CNCc3ccc(F)cc3)c3ccc(C)cc32)cc1	FUS yeast rescue 32µM (no result: aSyn yeast inh, Mito fusion yeast)
COc1cc(/C=C/C(=O)Nc2cc(C(F)(F)F)ccc2Cl)cc(OC)c1OC	TDP43 rescue 22µM
CCN1CCOC(=O)C1CC(=O)Nc1cccc(OC)c1 (configuration not stated)	TDP43 rescue inconclusive (no result: aSyn yeast inh, Mito fusion yeast)
COc1ccc(-c2cc(C#N)nc(Cl)n2)cc1	TDP43 rescue 3.98µM
N#CCCN(Cc1ccccc1)C(=S)Nc1ccc(F)cc1	none
C/C(=N\Nc1cc(C)nc(-c2ccccc2O)n1)c1ccccc1	TDP43 rescue 10µM
O=C(Nc1nc2c(Cl)cccc2s1)C1CC1	Mito fusion yeast inconclusive
CCCCOC(=O)C1=C(C)NC(=O)NC1c1cccc([N+](=O)[O-])c1 (configuration not stated)	none
Cc1cc(C(=O)CSc2cccc[n+]2[O-])c(C)n1-c1ccc(OC(F)F)cc1	TDP43 rescue 14.1µM
COc1cc2ccccc2cc1C(=O)NC1CCCC1	TDP43 rescue 13µM (no result: Mito fusion yeast)
CCN1C(=O)[C@H]2[C@@H](c3ccc(-c4cccc(Cl)c4)c(OC)c3)N[C@@](Cc3ccccc3)(C(=O)OC)[C@H]2C1=O	FUS yeast rescue inconclusive
COc1ccc(Nc2nnc(SCC3CCCCO3)s2)cc1 (configuration not stated)	TDP43 rescue 11.2µM
CCc1ccc(CNC(=O)c2c(C)oc3ncn(CC(C)C)c(=O)c23)cc1	TDP43 rescue 25µM (no result: aSyn yeast inh, Mito fusion yeast)
CCc1ccc2oc(-c3ccc(NC(C)=O)cc3)nc2c1	TDP43 rescue 3.55µM
CC(C)CCSc1nc(N)c(C#N)cc1C#N	Mito fusion yeast 11µM
O=C1CC(CSc2ccc(Cl)cc2)=NN1	none
Cc1onc(-c2c(Cl)cccc2Cl)c1C(=O)c1ccc(F)cc1	TDP43 rescue 13µM
O=C(c1ccc(N2C(=O)c3ccccc3C2=O)cc1)N1CCN(S(=O)(=O)c2ccccc2F)CC1	FUS yeast rescue 28.2µM, TDP43 rescue inconclusive (no result: Mito fusion yeast)
COc1ccc(CCNC(=O)c2cnc3ccc(C)cn3c2=O)cc1OC	none (no result: aSyn yeast inh, Mito fusion yeast)
O=c1[nH]c(-c2ccco2)nc2sc3c(c12)CCCC3	TDP43 rescue 18µM (no result: FUS yeast rescue)
Cc1cccc(-n2c(SCc3cc(=O)n4ccsc4n3)nc3ccccc32)c1	TDP43 rescue 22µM, Mito fusion yeast inconclusive
CCCCNC(=O)c1cc(-c2ccc(OC)cc2)nc2n[nH]c(-c3cccc([N+](=O)[O-])c3)c12	none (no result: aSyn yeast inh, Mito fusion yeast)
Cc1ccc(CSc2nnc(-n3c(=O)c(C#N)cc4c(=O)n5cc(C)ccc5nc43)s2)cc1	none (no result: aSyn yeast inh, Mito fusion yeast)
CN1C(=O)C2C=CC1C1C(=O)N(c3ccccc3)C(=O)C21 (configuration not stated)	TDP43 rescue inconclusive, Mito fusion yeast 6.31µM
COc1cccc2c(=O)c3ccoc3n(C)c12	none
CC(=O)NC(c1ccc(F)c(F)c1)c1nc(-c2ccc3c(c2)OCO3)cs1 (configuration not stated)	none (no result: Mito fusion yeast)
Cc1onc(-c2c(F)cccc2Cl)c1C(=O)c1ccccc1	Abeta rescue inconclusive
